# Results: PubChem BioAssay (NCI)
# Compounds without any hit were thinned out: in the full panel of roughly 83,000, 20% have a hit.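 In brief: 96-well plates, 48 h treatment, single concentration, percent growth endpoint.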 The source made the active and inactive calls. How the source made its calls: active means growth percent below 10; inactive means the rest.
# System: DU-145 prostate
# Assay: NCI-60 one-dose screen, 48 h (100 = growth as untreated, 0 = no growth, -100 = all killed)
# Conditions: 10 µM unless noted
row,SMILES,growth
1,c1cnc2[nH]cc(-c3csc(-c4cn(CCCCN5CCCCC5)c5ccccc45)n3)c2c1,107% (inactive)
2,COc1ccc(NC([Se])=NC23CC4CC(CC(C4)C2)C3)cc1,2.16% (active)
3,Clc1cccc(Cl)c1Cl,101% (inactive)
4,C[C@]12CCc3sc(-c4ccccc4O)nc3C1=CC[C@@H]1[C@@H]2CC[C@]2(C)C(=O)CC[C@@H]12,107% (inactive)
5,O=C(CC1(O)C(=O)Nc2ccccc21)c1ccc(C(=O)NCC2CCC3(CC2)OOC2(CCCCC2)OO3)cc1 (stereo unspecified),76.3% (inactive)
6,CCCOC(=O)N[C@H]1CCc2c(Br)c(OC)c(OC)c(OC)c2-c2ccc(SC)c(=O)cc21,-15.7% (active)
7,Cc1cc(C)c(CBr)c(C)c1,107% (inactive)

# System: K-562 leukemia
# Assay: as above
# Conditions: 10 µM unless noted
row,SMILES,growth
1,CCCC[C@H](NC(=O)[C@H]1CCCN1C)C(=O)N(C)[C@H](C[C@@H](OC(C)=O)c1nc(C(=O)N[C@@H](Cc2ccccc2)C[C@H](C)C(=O)OCC)cs1)C(C)C,9.85% (active)
2,COc1ccc2c(c1)c(-c1nc(-c3c[nH]c4ncccc34)cs1)cn2CCCCN1CCCCC1,-73.7% (active)
3,COC(=O)[C@H](Cc1ccccc1)NC(=O)c1csc([C@@H](C[C@H](C(C)C)N(C)C(=O)[C@@H](NC(=O)[C@H]2CCCN2C)C2CC2)OC(C)=O)n1,1.55% (active)
4,C[C@]12CC[C@H]3[C@@H](CC[C@]4(O)C[C@@H](O[C@@H]5O[C@H](CO)[C@@H](O[C@@H]6OC[C@@H](O)[C@H](O)[C@H]6O)[C@H](O)[C@H]5O)CC[C@]34C=O)[C@@]1(O)CC[C@@H]2C1=CC(=O)OC1,4.28% (active)
5,c1cc2c(c3c1CCNC3)OCO2,106% (inactive)
6,Fc1ccc2c(c1)c(-c1nc(-c3c[nH]c4ncccc34)cs1)cn2CCCCN1CCCCC1,-74.1% (active)
7,O=C(Nc1ccncc1F)c1cn(CC2CC2)c2ccccc12,95.7% (inactive)
8,C/C=C(\C)C(=O)O[C@@H]1C(O)[C@H]2OC(COC(=O)CCC(=O)CCCCCC[C@H](CCCCC)O[C@@H]3OC(C)[C@H](OC(C)=O)C(O)[C@H]3O2)[C@H]1OC(=O)/C=C/c1ccccc1 (stereo partly specified),30.2% (inactive)
9,CC(=O)O[C@H](C[C@H](C(C)C)N(C)C(=O)[C@@H](NC(=O)[C@H]1CCCCN1C)C(C)(C)C)c1nc(C(=O)N[C@@H](Cc2ccccc2)C[C@H](C)C(=O)O)cs1,5.51% (active)
10,COc1ccc(C(=O)c2cc(OC)c(OC)c(OC)c2)cc1OC(C)=O,10.4% (inactive)
11,COc1ccc(N(CC(=O)NCCC[Te]c2ccccc2)C(=O)CNC(=O)OC(C)(C)C)cc1,97% (inactive)
12,COC(=O)[C@@H](C)C[C@H](Cc1ccccc1)NC(=O)c1csc([C@@H](C[C@H](C(C)C)N(C)C(=O)[C@@H](NC(=O)[C@H]2CCCCN2C)C(C)C)OC(C)=O)n1,1.46% (active)
13,NC(=O)CNc1ccc([As]=[As]c2ccc(NCC(N)=O)cc2)cc1 (stereo unspecified),19% (inactive)
14,Fc1ccc2c(c1)c(-c1nc(-c3c[nH]c4ncccc34)cs1)cn2CCN1CCOCC1,18.6% (inactive)
15,O=C([O][Hg][CH2]C1COCC([CH2][Hg][O]C(=O)c2ccccc2)O1)c1ccccc1 (stereo unspecified),4.71% (active)
16,O=[N+]([O-])CC(c1ccccc1Cl)c1c(-c2ccccc2)[nH]c2ccccc12 (stereo unspecified),12.4% (inactive)
17,CCn1c2ccccc2c2cc(C(=O)c3cccc4c3CCCN4)ccc21,101% (inactive)

row,SMILES,growth
1,COc1ccc(/C(C)=C(\c2ccc(OCCN3CCOCC3)cc2)c2ccc(OC(=O)Cc3ccccc3)cc2)cc1,91% (inactive)
2,Cc1cc(N(CCCl)CCCl)ccc1C=Nc1ccc(-c2csc(Cc3ccccc3)n2)cc1,56.8% (inactive)
3,Cc1ccc2c(C(C[N+](=O)[O-])c3cccs3)c(-c3ccccc3)[nH]c2c1 (stereo unspecified),10.8% (inactive)
4,O=C(CC1(O)C(=O)N(Cc2ccccc2)c2ccc(Cl)cc21)c1ccc(C(=O)NCC2CCC3(CC2)OOC2(CCCCC2)OO3)cc1 (stereo unspecified),-49% (active)
5,CCOC(=O)CCC(NC(=O)C(Cc1ccc(N(CCCl)CCCl)cc1)NC=O)C(=O)OCC (stereo unspecified),35.6% (inactive)
6,COC(=O)[C@@H](C)C[C@H](Cc1ccccc1)NC(=O)c1csc([C@@H](C[C@H](C(C)C)N(C)C(=O)[C@@H](NC(=O)C23CC(NC(C)=O)(C2)C3)C2CC2)OC(C)=O)n1,14.2% (inactive)
7,COC(=O)[C@]12CCC(C)(C)C[C@H]1[C@H]1C(=O)C[C@@H]3[C@@]4(C)C[C@@]5(CC(C)(C)[C@@H]4CC[C@@]3(C)[C@]1(C)CC2)OO[C@@](C)(C(F)(F)F)O5,88.3% (inactive)
8,CNC(=O)Oc1ccc(N(C)C)cc1C(C)C,129% (inactive)
9,COc1ccc(/C=C\c2cc(OC)c(OC)c(OC)c2)cc1OCC(=O)Nc1nc2ccc(C(F)(F)F)cc2s1,16% (inactive)
10,O=C(CC1(O)C(=O)N(Cc2ccccc2)c2ccc(F)cc21)c1ccc(C(=O)NCC2CCC3(CC2)OOC2(CCCCC2)OO3)cc1 (stereo unspecified),-42.7% (active)
11,c1cnc2[nH]cc(-c3csc(-c4cn(CCCCN5CCCCC5)c5ccccc45)n3)c2c1,10.9% (inactive)
12,COc1ccc(NC([Se])=NC23CC4CC(CC(C4)C2)C3)cc1,12.3% (inactive)
13,Clc1cccc(Cl)c1Cl,84.9% (inactive)
14,C[C@]12CCc3sc(-c4ccccc4O)nc3C1=CC[C@@H]1[C@@H]2CC[C@]2(C)C(=O)CC[C@@H]12,95.8% (inactive)
15,O=C(CC1(O)C(=O)Nc2ccccc21)c1ccc(C(=O)NCC2CCC3(CC2)OOC2(CCCCC2)OO3)cc1 (stereo unspecified),39.6% (inactive)
16,CCCOC(=O)N[C@H]1CCc2c(Br)c(OC)c(OC)c(OC)c2-c2ccc(SC)c(=O)cc21,10.1% (inactive)
17,Cc1cc(C)c(CBr)c(C)c1,107% (inactive)
